According to PubChem BioAssay:
“And” between values parts separate entries of the source, which are not always exact repeats. Identical values can stand only once. The source made the active and inactive calls.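 Rule for the calls: active = thallium flux through the channel raised or lowered by more than 3 SD from vehicle-only wells, actives on both sides; inactive = the rest.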

test system: R275C; experiment: BK channel mutant inhibitors and activators – cell-based, U2OS BacMam, thallium flux, beta subunits, selectivity assay, profiling panel (AID 1259406); conditions: U2OS BacMam BK variants, at 30 µM;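 note: initial slope of Thallos dye fluorescence rise after thallium is added; log ratio against the mean of 0.3% DMSO vehicle wells on the same plate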

Log fold change Tl+ flux, inactive:
O=c1[nH]cc(F)c(=O)[nH]1 -0.0492, CCc1nc(N)nc(N)c1-c1ccc(Cl)cc1 -0.00785, CCc1cccc2c3c([nH]c12)C(CC)(CC(=O)O)OCC3 (stereo unspecified) 0.0181, Nc1ncn([C@@H]2O[C@H](CO)[C@@H](O)[C@H]2O)c(=O)n1 0.0227, Cc1ccccc1C(OCCN(C)C)c1ccccc1 (stereo unspecified) 0.02 and -0.0278, Cc1ccc(C)c(OCCCC(C)(C)C(=O)O)c1 0.0109, NC(=O)c1cnccn1 -0.0218, CCCCCCNC(=O)n1cc(F)c(=O)[nH]c1=O -0.0237, COC1=CC(=O)C[C@@H](C)[C@]12Oc1c(Cl)c(OC)cc(OC)c1C2=O -0.0442, N[C@@H](C(=O)N[C@@H]1C(=O)N2C(C(=O)O)=C(Cl)CS[C@H]12)c1ccccc1 0.0278, CO[C@@]1(NC(=O)Cc2cccs2)C(=O)N2C(C(=O)O)=C(COC(N)=O)CS[C@@H]21 0.0592, OCCN1CCN(CCCN2c3ccccc3Sc3ccc(C(F)(F)F)cc32)CC1 -0.11, CN(C)CCOC(c1ccc(Cl)cc1)c1ccccn1 (stereo unspecified) 0.0106, Cc1onc(-c2c(Cl)cccc2Cl)c1C(=O)N[C@@H]1C(=O)N2[C@@H]1SC(C)(C)[C@@H]2C(=O)O -0.0255, COc1cc2nc(N(C)CCCNC(=O)C3CCCO3)nc(N)c2cc1OC (stereo unspecified) -0.0434

Log fold change Tl+ flux, active:
Cc1ncc([N+](=O)[O-])n1CC(C)O (stereo unspecified) -0.115
